Among the data in PubChem BioAssay (EPA / NIEHS) are outcome and AC50 values, retold here.

Assay [1] is described as follows: ATG_DR4_LXR_CIS: Attagene CIS-FACTORIAL HepG2 Assay for human Liver X Receptor (LXR), DR4 submotif (AID 2282929). The following applies: HepG2 Attagene DR4 cis-reporter, mRNA transcription; actives raise or lower the signal. The procedure, abridged:
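DR4 cis-reporter in HepG2, 24 h exposure. Detection: RT-PCR, 6-FAM labelling, CE fragment analysis. Endpoint fitted bidirectionally, DMSO = baseline.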

The target of assay [2] is Aryl hydrocarbon receptor (Homo sapiens) (UniProt P35869). As to the kind of experiment: ATG_Ahr_CIS: Attagene CIS-FACTORIAL HepG2 Assay for human Aryl Hydrocarbon Receptor (Ahr) (AID 2282930). The following applies: HepG2 AhR cis-factorial reporter transcription; actives raise or lower the signal. The procedure, abridged: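 HepG2 cells transiently transfected with cis-element-driven multiplexed reporter transcription units; endogenous transcription factor activity measured as reporter mRNA 24 h after dosing. RT-PCR, 6-FAM labelling, HpaI digestion, capillary electrophoresis; bidirectional fitting versus DMSO baseline.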

Assay [3] is described as follows: ATG_AP_1_CIS: Attagene CIS-FACTORIAL HepG2 Assay for human Activator Protein 1 (AP-1) (AID 2282931). The following applies: HepG2 Attagene cis-factorial AP-1 reporter mRNA; actives raise or lower the signal. The procedure, abridged:
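Cis-regulated reporter units transiently expressed in HepG2 report endogenous transcription-factor activity. Signal: reporter mRNA at 24 h, via RT-PCR and fluorescent capillary electrophoresis. Endpoint derived by bidirectional fitting, DMSO as negative control.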

Assay [4] is described as follows: ATG_AP_2_CIS: Attagene CIS-FACTORIAL HepG2 Assay for human Activator Protein 2 (AP-2) (AID 2282932). The following applies: HepG2 AP-2 cis-reporter, Attagene transcription factor profiling; actives raise or lower the signal. An outline of the steps:
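Cells (HepG2) transfected with promoter-driven reporter constructs, treated 24 h. Total RNA reverse-transcribed, reporter cDNA PCR-amplified, FAM-labelled by primer extension, digested, resolved by capillary electrophoresis. Activity fitted both directions versus DMSO.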

A short description of assay [5]: ATG_BRE_CIS: Attagene CIS-FACTORIAL HepG2 Assay for human Bone Morphogenetic Protein (BMP) Response Element (BRE) (AID 2282933). The conditions noted are these: HepG2 BMP response element reporter, Attagene transcription factor profiling; actives raise or lower the signal. The procedure, abridged: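 A HepG2 multiplex reporter system measured inducible reporter mRNA 24 h post-dosing. Detection: RT-PCR, 6-FAM primer extension, HpaI digestion, capillary electrophoresis. Activity fitted bidirectionally relative to DMSO.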

The target of assay [6] is Retinoic acid receptor alpha (Homo sapiens) (UniProt P10276). The experiment in a line: ATG_DR5_RAR_CIS: Attagene CIS-FACTORIAL HepG2 Assay for human Retinoic Acid Receptor Alpha (RARE), DR5 submotif (AID 2282934). The following applies: HepG2 Attagene cis-factorial RARE DR5 reporter, mRNA; actives raise or lower the signal. The procedure, abridged: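 HepG2 cells transiently transfected with multiplexed reporter units under cis (DR5 RARE) promoters, so endogenous transcription factor activity is measured. After 24 h compound exposure, reporter mRNA is quantified by RT-PCR with fluorescent labelling and capillary electrophoresis; bidirectional fitting versus DMSO.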

Assay [7] can be described thus: ATG_E_Box_CIS: Attagene CIS-FACTORIAL HepG2 Assay for human Enhancer Box (E-box) (AID 2282936). The conditions noted are these: HepG2 E-box cis-reporter transcription, actives raise or lower the signal. The procedure, abridged: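 Endogenous transcription factor activity was sensed in human HepG2 liver cells through transfected cis-promoter reporter units. After 24 h of dosing, total RNA was reverse-transcribed and reporter cDNA resolved by capillary electrophoresis.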

The nature of assay [8]: ATG_EGR_CIS: Attagene CIS-FACTORIAL HepG2 Assay for human Early Growth Response 1 (EGR1) (AID 2282938). The following applies: HepG2 Attagene CIS-FACTORIAL EGR reporter mRNA; actives raise or lower the signal. An outline of the steps:
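Endpoint derived by bidirectional fitting versus DMSO vehicle. Method: cis-promoter reporter units transfected into HepG2, 24 h dosing, RNA isolation, RT-PCR with 6-FAM primer extension and HpaI digestion, then capillary electrophoresis fluorescence detection.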

Assay [9] in a line: ATG_Ets_CIS: Attagene CIS-FACTORIAL HepG2 Assay for human Erythroblast Transformation Specific (ETS) (AID 2282941). The following applies: HepG2 ETS cis-reporter transcription, actives raise or lower the signal. The procedure, abridged: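 RT-PCR/capillary electrophoresis fluorescence read-out of reporter mRNA; HepG2 transient multi-reporter transfection; 24 h compound exposure; gain or loss of signal fitted bidirectionally relative to DMSO.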

Assay [10] has as its target Hepatocyte nuclear factor 3-beta (Homo sapiens) (UniProt Q9Y261). The experiment in a line: ATG_FoxA2_CIS: Attagene CIS-FACTORIAL HepG2 Assay for human Forkhead box A2 (FOXA2) (AID 2282942). The conditions noted are these: HepG2 cis-reporter transcription factor activity, 24 h; actives raise or lower the signal. An outline of the steps: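 Measured: reporter mRNA induction or loss in HepG2 transiently carrying multiple cis-regulated reporter units, 24 h after dosing. Quantified by RT-PCR plus capillary electrophoresis, normalised to DMSO.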

Assay [11] in a line: ATG_FoxO_CIS: Attagene CIS-FACTORIAL HepG2 Assay for human Forkhead box O (FoxO) (AID 2282943). The conditions noted are these: HepG2 Attagene cis-reporter, FoxO element, mRNA; actives raise or lower the signal. An outline of the steps: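 HepG2 cells transiently transfected with cis-promoter-driven multiple reporter transcription units; 24 h after chemical dosing, reporter mRNA quantified by RT-PCR, fluorescent primer extension, HpaI digestion and capillary electrophoresis. Bidirectional fitting versus DMSO baseline.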

Assay [12] is described as follows: ATG_GATA_CIS: Attagene CIS-FACTORIAL HepG2 Assay for human GATA Binding Protein (AID 2282944). The conditions noted are these: HepG2 GATA cis-element reporter, Attagene multiplex mRNA; actives raise or lower the signal. An outline of the steps:
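Transfected cis-reporter HepG2 cells were treated with chemicals for 24 hours. Total RNA was then converted to cDNA, amplified with reporter-specific primers and analysed by fluorescent capillary electrophoresis, using DMSO-treated wells as baseline.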

Assay [13] can be described thus: ATG_GLI_CIS: Attagene CIS-FACTORIAL HepG2 Assay for human Zinc Finger Protein GLI1 (AID 2282945). The conditions noted are these: HepG2, Attagene cis-factorial reporter mRNA, GLI element; actives raise or lower the signal. An outline of the steps: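 HepG2 cells transiently transfected with cis-promoter multiplexed reporter units report endogenous transcription factor activity. After 24 h chemical exposure, reporter mRNA was quantified by RT-PCR, 6-FAM labelling, HpaI digestion and capillary electrophoresis, with bidirectional fitting against DMSO.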

Assay [14] is described as follows: ATG_ISRE_CIS: Attagene CIS-FACTORIAL HepG2 Assay for human Interferon Regulatory Factor 1 (IRF1) binding to an Interferon-Stimulated Response Element (ISRE) (AID 2282948). The conditions noted are these: HepG2 ISRE cis-reporter (Attagene), mRNA transcription readout; actives raise or lower the signal. The procedure, abridged:
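Read-out: fluorescent RT-PCR products resolved by capillary electrophoresis, reporting endogenous transcription factor activity via ISRE-driven reporter mRNA in transfected HepG2 cells dosed for 24 h; gain or loss fitted relative to DMSO.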

Assay [15] can be described thus: ATG_M_61_CIS: Attagene CIS-FACTORIAL HepG2 Assay for M61 Transcription Factor (Internal Marker) (AID 2282937). The following applies: HepG2 Attagene CIS-FACTORIAL M61 internal marker reporter; actives raise or lower the signal. An outline of the steps: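 Background-control endpoint: HepG2 cells with cis-regulated reporter constructs, 24 h exposure, reporter mRNA detected via fluorescent primer extension and capillary electrophoresis; values from bidirectional fitting with DMSO baseline.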

Assay [16] is described as follows: ATG_M_19_CIS: Attagene CIS-FACTORIAL HepG2 Assay for M19 Transcription Factor (Internal Marker) (AID 2282939). The conditions noted are these: HepG2 Attagene CIS-FACTORIAL M19 internal marker reporter; actives raise or lower the signal. An outline of the steps:
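Chemical-treated HepG2 (24 h) with MRTU constructs; reporter transcripts detected by fluorescent RT-PCR fragment analysis on capillary electrophoresis. Internal background marker, DMSO as baseline.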

A short description of assay [17]: ATG_ERE_CIS: Attagene CIS-FACTORIAL HepG2 Assay for Estrogen Response Element (ERE) (AID 2282940). The following applies: HepG2 ERE cis-reporter, Attagene RNA transcript; actives raise or lower the signal. The procedure, abridged:
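Human liver cells (HepG2) bearing transiently transfected, promoter-regulated reporter units were exposed 24 h. Reporter mRNA induction was detected by capillary electrophoresis of labelled RT-PCR products and fitted bidirectionally to DMSO.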

The target of assay [18] is Bile acid receptor (Homo sapiens) (UniProt Q96RI1). As to the kind of experiment: ATG_IR1_CIS: Attagene CIS-FACTORIAL HepG2 Assay for human Nuclear Receptor Subfamily 1 Group H Member 4 (NR1H4), IR1 submotif (AID 2282946). The conditions noted are these: IR1 reporter transcription, actives raise or lower the signal. The procedure, abridged: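 Readout: reporter transcript levels by RT-PCR with fluorescent capillary electrophoresis, from HepG2 cells transiently transfected with multiplexed cis-regulated reporters and dosed 24 h. Gain- or loss-of-signal fitted versus DMSO negative control.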

The nature of assay [19]: ATG_GRE_CIS: Attagene CIS-FACTORIAL HepG2 Assay for human Glucocorticoid Response Elements (GRE) (AID 2282947). The following applies: HepG2 GRE cis-reporter, Attagene multiplex mRNA; actives raise or lower the signal. The procedure, abridged: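 Cells (HepG2) bearing transfected cis-promoter reporter transcription units were treated with chemical for 24 hours. Reporter mRNA was measured via RT-PCR with capillary electrophoresis, and activity was fitted in both directions relative to DMSO.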

What is called AC50 is the concentration giving half of the maximal activity seen.

Calls of active or inactive are those of the source. How the source made its calls: active means hit-call score of the fitted dose curve at least 0.9, where 1 is the maximum; inactive means score below 0.9.

Hepatocyte nuclear factor 3-beta (Homo sapiens), sequence (Q9Y261 whole entry, looked up): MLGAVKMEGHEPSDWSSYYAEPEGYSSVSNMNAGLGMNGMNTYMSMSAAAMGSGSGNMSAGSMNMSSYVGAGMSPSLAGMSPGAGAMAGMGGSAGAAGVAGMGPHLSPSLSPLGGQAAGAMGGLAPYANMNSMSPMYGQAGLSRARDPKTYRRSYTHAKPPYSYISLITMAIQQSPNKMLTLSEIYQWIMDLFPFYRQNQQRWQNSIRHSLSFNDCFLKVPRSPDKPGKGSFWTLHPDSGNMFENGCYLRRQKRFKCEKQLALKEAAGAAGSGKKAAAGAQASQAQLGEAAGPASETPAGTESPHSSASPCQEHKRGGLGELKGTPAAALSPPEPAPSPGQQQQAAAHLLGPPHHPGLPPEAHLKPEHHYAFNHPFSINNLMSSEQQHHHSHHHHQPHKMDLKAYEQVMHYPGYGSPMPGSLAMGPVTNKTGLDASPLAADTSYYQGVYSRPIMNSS
Aryl hydrocarbon receptor (Homo sapiens), sequence (P35869 whole entry, looked up): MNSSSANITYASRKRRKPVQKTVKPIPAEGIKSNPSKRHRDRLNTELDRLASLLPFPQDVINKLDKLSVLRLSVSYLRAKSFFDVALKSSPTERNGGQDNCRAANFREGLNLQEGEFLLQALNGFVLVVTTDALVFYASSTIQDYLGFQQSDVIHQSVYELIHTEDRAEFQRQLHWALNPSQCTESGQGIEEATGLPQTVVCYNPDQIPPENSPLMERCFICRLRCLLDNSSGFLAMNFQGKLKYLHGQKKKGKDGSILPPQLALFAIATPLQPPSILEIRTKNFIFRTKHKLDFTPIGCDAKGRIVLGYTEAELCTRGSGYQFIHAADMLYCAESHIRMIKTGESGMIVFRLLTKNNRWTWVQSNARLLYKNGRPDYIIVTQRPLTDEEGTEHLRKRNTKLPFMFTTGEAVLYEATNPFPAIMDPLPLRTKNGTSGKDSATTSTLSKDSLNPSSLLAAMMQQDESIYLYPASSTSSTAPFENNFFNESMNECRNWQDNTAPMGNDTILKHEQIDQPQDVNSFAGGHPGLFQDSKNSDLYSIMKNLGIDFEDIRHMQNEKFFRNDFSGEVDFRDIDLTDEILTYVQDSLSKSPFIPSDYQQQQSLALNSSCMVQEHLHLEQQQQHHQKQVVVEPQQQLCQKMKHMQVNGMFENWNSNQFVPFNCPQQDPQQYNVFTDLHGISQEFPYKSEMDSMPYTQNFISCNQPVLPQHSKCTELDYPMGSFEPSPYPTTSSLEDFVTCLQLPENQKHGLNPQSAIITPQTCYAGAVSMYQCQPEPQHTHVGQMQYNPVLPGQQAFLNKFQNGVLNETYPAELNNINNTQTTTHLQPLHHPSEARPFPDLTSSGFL
Retinoic acid receptor alpha (Homo sapiens), sequence (P10276 whole entry, looked up): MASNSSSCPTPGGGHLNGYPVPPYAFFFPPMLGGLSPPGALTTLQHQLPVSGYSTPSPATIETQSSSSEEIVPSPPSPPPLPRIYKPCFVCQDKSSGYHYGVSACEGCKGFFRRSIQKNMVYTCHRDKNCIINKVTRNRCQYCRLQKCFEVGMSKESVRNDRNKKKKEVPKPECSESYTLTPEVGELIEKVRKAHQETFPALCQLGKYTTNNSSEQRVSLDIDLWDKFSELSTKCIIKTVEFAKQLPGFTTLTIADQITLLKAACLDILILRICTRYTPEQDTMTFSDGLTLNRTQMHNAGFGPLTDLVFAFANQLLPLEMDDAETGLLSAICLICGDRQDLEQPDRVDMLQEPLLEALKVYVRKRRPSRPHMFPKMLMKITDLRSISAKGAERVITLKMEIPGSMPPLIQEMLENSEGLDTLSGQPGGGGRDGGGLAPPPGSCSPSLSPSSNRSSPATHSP
Bile acid receptor (Homo sapiens), sequence (Q96RI1 whole entry, looked up): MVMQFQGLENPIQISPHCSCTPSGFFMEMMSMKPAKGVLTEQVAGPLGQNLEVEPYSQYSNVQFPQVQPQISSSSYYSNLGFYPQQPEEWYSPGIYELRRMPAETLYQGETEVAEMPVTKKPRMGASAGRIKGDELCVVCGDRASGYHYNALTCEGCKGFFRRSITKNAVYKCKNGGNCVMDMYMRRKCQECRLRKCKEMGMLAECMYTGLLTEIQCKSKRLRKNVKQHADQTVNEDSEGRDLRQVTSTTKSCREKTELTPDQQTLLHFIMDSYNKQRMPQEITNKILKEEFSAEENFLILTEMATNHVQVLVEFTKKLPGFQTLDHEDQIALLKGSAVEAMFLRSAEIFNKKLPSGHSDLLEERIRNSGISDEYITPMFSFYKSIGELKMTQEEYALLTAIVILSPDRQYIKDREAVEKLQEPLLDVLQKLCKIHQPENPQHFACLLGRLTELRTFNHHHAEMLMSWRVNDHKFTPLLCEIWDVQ

As for `CCNc1nc(NCC)nc(SC)n1`, the call in assay [1], in assay [2], in assay [3], in assay [4], in assay [5] and in [6] was inactive. Also, the result in assay [7], in assay [8], in [9], in assay [10], in assay [11] and in assay [12] was inactive. For the same compound, the compound was classed as inactive in assay [13] and in assay [14].

Take `O=C/C(Cl)=C(/Cl)C(=O)O`: the AC50 is 70.7 µM (active) in [1]; 61.5 µM (active) in assay [4]; 100 µM (active) in assay [7]; 145 µM (active) in assay [8]; 132 µM (active) in assay [11]; 46 µM (active) in [18]. Besides, the half-maximal activity concentration (AC50) in [14] is 100 µM (active). Also, the result in [2], in assay [3], in assay [5], in assay [6], in assay [15] and in assay [16] was inactive. Besides, the outcome in assay [17], in assay [9], in [10], in [12], in [13] and in assay [19] was inactive.

With `CN(C1CCCCC1)C1CCCCC1`, the compound was classed as inactive in assay [1], in [2], in assay [3], in [4], in assay [5] and in [6]. The outcome in assay [7], in [15], in assay [8], in assay [16], in assay [17] and in [9] was inactive. Also, the compound was classed as inactive in assay [10], in [11], in [12], in assay [13], in assay [19] and in assay [14].

As to `ClCc1ccccc1CCl`, the AC50 in [1] was 16.6 µM (active); in [3] it was 59.7 µM (active); in assay [7], 33.4 µM (active); in [8], 29.5 µM (active); in assay [9], 15.7 µM (active); in assay [10] it was 33.4 µM (active). Moreover, the AC50 is 33.4 µM (active) in assay [13], 33.4 µM (active) in assay [18] and 45.9 µM (active) in assay [14]. In addition, the compound was called inactive in [2], in assay [4], in assay [5], in assay [6], in [15] and in assay [16]. For the same compound, the compound was classed as inactive in assay [11], in assay [12] and in assay [19].
